An excerpt weighted towards active compounds, which were near 2.4% of everything screened.
SENP8 block-1 = human SENP8 protease inhibitors, primary screen, biochemical, fluorescence, Nedd8 protein substrate, uHTS; 0.64% of 360,000 active; recombinant SENP8; Sentrin-specific protease 8 (Homo sapiens), Q96LD8; inhibition, % at 20 µM; in the data active = inhibition mostly above about 40%, no sharp cut-off; inactive = mostly below about 27%
Target sequence (Q96LD8 whole entry, looked up): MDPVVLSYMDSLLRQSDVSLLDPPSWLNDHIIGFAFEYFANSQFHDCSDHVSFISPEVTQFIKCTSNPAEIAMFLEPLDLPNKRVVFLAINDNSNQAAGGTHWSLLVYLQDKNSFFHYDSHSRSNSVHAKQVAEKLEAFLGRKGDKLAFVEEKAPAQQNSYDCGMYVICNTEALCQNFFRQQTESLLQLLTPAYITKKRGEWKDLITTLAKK
Platelet DG rel = inhibitors of platelet dense granule secretion, primary screen, cell-based, MLPCN, human platelets. 0.22% of 300,000 active. AID 1663, 2009. inhibition, %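 (compounds screened at 7.5 µM in platelet-rich plasma)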. human platelet-rich plasma, SFLLRN dense granule ATP release, luminescence;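 active = mean replicate score, as percent of positive control, at or above 50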
SENP6 inh = SENP6 protease inhibitors, primary screen, biochemical, luminescence, uHTS. Sentrin-specific protease 6 (Homo sapiens), Q9GZR1. Recombinant SENP6 catalytic domain, aminoluciferin luminescence. inhibition, % at 10 µM. 1.8% of 330,000 active. AID 2599, 2010;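 active = inhibition above about 50% at the single tested dose, limit read from the data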;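 also: plate controls were DMSO wells with enzyme for no effect and DMSO wells lacking enzyme for full effect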
Target sequence (Q9GZR1 628-1112 limits assumed): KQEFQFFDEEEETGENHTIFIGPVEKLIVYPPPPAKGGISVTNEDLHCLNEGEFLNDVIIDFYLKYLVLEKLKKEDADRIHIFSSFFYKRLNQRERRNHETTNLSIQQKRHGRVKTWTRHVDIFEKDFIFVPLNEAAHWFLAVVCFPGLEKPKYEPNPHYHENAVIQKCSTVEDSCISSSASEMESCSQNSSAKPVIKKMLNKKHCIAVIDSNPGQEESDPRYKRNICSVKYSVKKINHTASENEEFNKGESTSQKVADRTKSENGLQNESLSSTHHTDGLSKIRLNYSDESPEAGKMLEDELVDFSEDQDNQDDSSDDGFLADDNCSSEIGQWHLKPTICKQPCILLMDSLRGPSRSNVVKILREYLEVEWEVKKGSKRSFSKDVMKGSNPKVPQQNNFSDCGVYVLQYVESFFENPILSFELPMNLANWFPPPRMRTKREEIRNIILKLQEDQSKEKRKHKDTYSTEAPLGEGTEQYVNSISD
SENP8 block-2 = SENP8 protease inhibitors, primary screen, biochemical, luminescence; Sentrin-specific protease 8 (Homo sapiens), Q96LD8; purified SENP8, Z-RLRGG-aminoluciferin cleavage; AID 2540, 2010; 1.2% of 330,000 active; inhibition, % at 10 µM; in the data active = inhibition above about 50%
SENP7 inh = SENP7 protease inhibitors, primary screen, biochemical, luminescence, uHTS. Sentrin-specific protease 7 (Homo sapiens), Q9BQF6. recombinant SENP7, Z-RLRGG-aminoluciferin luminescence, 40 min. inhibition, % at 5 µM. 1.5% of 330,000 active. AID 434973, 2010;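 active = inhibition above about 50% at the single test dose, limit read from the data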;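 also: plate controls were DMSO with enzyme for no effect and no enzyme buffer wells for full effect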
SENP8 confirm = SENP8 protease inhibitors, retest, confirmation, biochemical, luminescence, single concentration; shares compounds with SENP7 inh; Recombinant SENP8, Z-RLRGG-aminoluciferin luminescence, 60 min; inhibition, % at 12.5 µM; 40% of 6,200 active; AID 488912, 2010;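 active = mean inhibition across replicates above about 50%, limit read from the data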
SENP6 conf = SENP6 protease inhibitors, confirmation, biochemical, luminescence, single concentration; shares compounds with SENP7 inh; recombinant SENP6, Z-RLRGG-aminoluciferin luminescence; inhibition, % at 12.5 µM; 58% of 6,200 active
SENP7 confirm = SENP7 protease inhibitors, retest, confirmation, biochemical, luminescence, single concentration; shares compounds with SENP7 inh; recombinant SENP7, Z-RLRGG-aminoluciferin luminescence, 40 min; inhibition, % at 12.5 µM; 69% of 6,200 active
Casp3 SENP sel = caspase-3 protease inhibitors, confirmation, selectivity assay for SENP inhibitor project, biochemical, single concentration. 60% of 6,200 active. inhibition, % at 12.5 µM. AID 488918, 2010. shares compounds with SENP7 inh. purified caspase-3, Z-DEVD-aminoluciferin luminescence, 60 min;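 active = mean inhibition above about 50%, limit read from the data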;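 also: plate controls were enzyme with DMSO for no effect and wells without caspase-3 for full effect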
SENP luc ctr = interferes with luciferase luminescence in SENP counter-screen. shares compounds with SENP7 inh. Pre-incubated SENP8/Z-RLRGG-aminoluciferin, luciferase luminescence interference. inhibition, % at 12.5 µM. 39% of 6,200 active. AID 488919;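 active = mean inhibition above about 50% when retested at one dose, limit read from the data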;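 also: plate controls were DMSO wells with completed reaction for no effect and substrate without enzyme for full effect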
Numbers without * were called inactive; x = not tested or not shown.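 The calls were made as follows, unless noted: active = mean inhibition above about 50% in the one-dose retest (limit read from the data); inactive = the rest.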

SMILES | SENP8 block-1 | Platelet DG rel | SENP6 inh | SENP8 block-2 | SENP7 inh | SENP8 confirm | SENP6 conf | SENP7 confirm | Casp3 SENP sel | SENP luc ctr
CCN(CC)S(=O)(=O)c1ccc(-c2cn3cc(Cl)ccc3n2)cc1 | -306 | -1 | -4 | -11 | 3 | x | x | x | x | x
COc1ccc(CN2C(=O)C(CC(=O)NCCc3ccccn3)CC(C(=O)N(C)C)=C2C)cc1 (centres undefined) | -13 | x | x | x | x | x | x | x | x | x
CC1=NN(C(N)=S)C(=O)C1N=Nc1cccc(Cl)c1C (centres undefined) | 15 | -6 | 94* | 85* | 59* | 95* | 94* | 100* | 88* | 83*
CC1CCc2nc3sc4c(c3c(N)c2C1)CCCC4 (centres undefined) | -5 | -7 | 29 | -7 | -2 | x | x | x | x | x
O=C(Nc1ccc2c(c1)CCC2)c1cc2ccccc2o1 | 7 | 4 | 77* | 45 | 68* | 61* | 65* | 87* | 48 | 58*
CN(CC(=O)Nc1ccccc1C(F)(F)F)C(=O)Cc1ccc(S(=O)(=O)N2CCOCC2)s1 | 6 | 21 | -3 | -7 | 4 | x | x | x | x | x
Cc1ccc(Cc2nc(-c3cccnc3)no2)cc1 | 4 | 2 | -18 | -4 | -1 | x | x | x | x | x
O=C(Cc1ccccc1F)NCC1(N2CCOCC2)CCCCC1 | 8 | -1 | -23 | -2 | -3 | x | x | x | x | x
O=C(O)c1ccc(OS(=O)(=O)c2ccc(Cl)s2)c(Cl)c1 | 14 | x | 56* | 45 | 6 | 34 | 33 | 61* | 54* | 60*
COc1ccc(-c2cc(C(=O)N3CCCCCC3)no2)cc1 | 21 | -1 | 57* | 38 | 48 | 41 | 50* | 83* | 56* | 24
Cc1ccc(S(=O)(=O)CCSc2cccc(C(=O)Nc3ccccc3C(=O)O)c2)cc1 | 8 | 0 | 88* | 65* | -2 | -20 | 76* | 92* | 60* | 85*
Cc1ccc(Nc2nc(Cl)c(C=O)s2)cc1Cl | -365 | 5 | 94* | 93* | 87* | 69* | 96* | 85* | 52* | 10
CCC(C)NS(=O)(=O)c1ccc(NC(=O)c2cccs2)cc1 (centres undefined) | -5 | 5 | 8 | -1 | 23 | x | x | x | x | x
COc1ccc2[nH]c(C(=O)NCCCn3ccnc3)cc2c1 | -285 | 2 | 11 | -2 | 9 | x | x | x | x | x
CCCCNC(=O)c1sc(=S)n2c1[nH]c(=O)c1ccccc12 | 29 | 4 | 85* | 21 | -1 | 49 | 41 | 17 | 3 | 21
COc1ccc(NC(=O)Nc2ccc(F)cc2F)cc1 | 6 | 12 | 74* | 59* | 80* | 58* | 71* | 93* | 80* | 26
Cc1ccc(C(=O)Cc2ccccc2)cc1 | 12 | x | x | x | x | x | x | x | x | x
O=C(NNC(=O)c1ccc(-c2ccccc2)cc1)c1ccccc1 | 10 | 5 | -5 | 30 | 62* | 34 | 41 | 82* | 80* | 47
C/C(=N/OCc1ccc(Br)cc1)c1ccccn1 | 31 | 4 | -6 | 82* | 91* | 4 | 88* | 100* | 75* | 49
CCCOc1ccc(-c2nnc(-c3cccs3)o2)cc1 | -404 | 1 | 80* | 41 | -3 | 22 | 20 | 17 | 17 | 5
CC1CCCN(C(=O)c2ccc(-c3ccccc3Cl)o2)C1 (centres undefined) | 8 | -18 | 50* | 21 | 16 | 32 | 29 | 59* | 26 | 16
COc1ccc2oc(=O)c(C(=O)Nc3ccccc3O)cc2c1 | 32 | 12 | 77* | 75* | 95* | 61* | 78* | 94* | 74* | 21
c1ccc(Oc2c3ccccc3nc3ccccc23)cc1 | x | -10 | -13 | -13 | 16 | x | x | x | x | x
COc1cccc(NC(=O)CN(C)C(=O)CSCC(=O)Nc2ccc(C)cc2)c1 | 2 | x | -2 | 9 | 9 | x | x | x | x | x
O=C(O)c1cc2ccccc2c2c1C(=O)c1ccccc1-2 | 4 | x | x | x | x | x | x | x | x | x
SMILES | SENP8 block-1 | Platelet DG rel | SENP6 inh | SENP8 block-2 | SENP7 inh | SENP8 confirm | SENP6 conf | SENP7 confirm | Casp3 SENP sel | SENP luc ctr
O=C(/C=C/c1cccc(F)c1)Nc1nccs1 | -32 | -1 | 40 | 26 | 46 | x | x | x | x | x
CN(C)CCCNc1c2c(nc3cc(-c4cccc(F)c4)nn13)CCC2 | -205 | 5 | 3 | 1 | 4 | x | x | x | x | x
Cc1cc(C(=O)N/N=C2\CC(=O)CC(C)(C)C2)c(C)n1-c1ccccc1 | -32 | 0 | 17 | -2 | 16 | x | x | x | x | x
CCOc1ccc(NC(=O)Nc2cccs2)cc1 | 27 | 23 | 27 | 67* | 73* | -18 | 72* | 95* | 85* | 82*
CSc1ncccc1C(=O)N1CCN(S(=O)(=O)c2ccc(F)cc2)CC1 | 16 | x | 21 | 4 | 6 | x | x | x | x | x
Cc1cccc(-c2nc(-c3ccncc3)no2)c1 | 22 | 6 | -5 | 79* | 82* | 58* | 84* | 97* | 85* | 56*
O=C(COC(=O)c1ccc([N+](=O)[O-])s1)NCc1ccc(F)cc1 | 30 | -9 | 76* | 67* | 52* | 5 | 85* | 42 | 26 | -2
O=C(c1ccccc1)C1CC=CCC1C(=O)c1ccccc1 (centres undefined) | 11 | x | x | x | x | x | x | x | x | x
Clc1ccc(-c2nnc(-c3ccco3)o2)cc1 | -188 | -2 | 63* | 52* | 73* | 36 | 41 | 59* | 54* | 0
Cc1ccc(S(=O)(=O)NCCC(=O)N2CC(C)OC(C)C2)cc1C (centres undefined) | 10 | -2 | -11 | -9 | -17 | x | x | x | x | x
O=c1c2ccccc2cnn1-c1ccc(Br)cc1 | -55 | 12 | 58* | 35 | 66* | 37 | 43 | 67* | 67* | 44
COc1ccccc1C(=O)Nc1nsc(-c2ccccc2)n1 | 11 | 14 | 61* | 28 | 53* | 54* | 52* | 75* | 66* | 59*

From PubChem
